Experimental data as given in the supplement of paper PMC10849652.
Targets with a hit are over-represented here; the source holds about 8,800 in all. About 0.5% of all pairs of compound and target were hits. A number with no mark means an inactive call.

How the values were obtained:
Experiment in all cases: log2 fold change, soluble protein after heating vs DMSO (PISA); higher = thermal stabilisation; K562 lysate, 10 uM; active = over 0.2 and 3.5 SD of the protein, either way, in both replicates (recomputed)
[1] = compound: CC1=C2C(=CC=C1)N=C(N(C2=O)C3=CC=CC=C3C)CN4C=NC5=C(N=CN=C54)N
Procedure, shortened: (§1)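 Log-two fold change in thermal stability relative to solvent controls is reported from duplicates. For each sample, crude K562 extract from dounce-homogenised pellets in PBS pH 7.4 with 1 mM MgCl2, at 1 mg/mL protein, was treated with 10 μM compound for 30 min. Aliquots heated for 3 min across 48°C-58°C were pooled, brought to 0.5% NP-40 at 4°C and cleared at 21,000xg for 90 min. The supernatant was quantified by TMTpro 16plex LC-MS/MS with channel sums equalised.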

[2] = compound: Cc1sc2c(c1C)C(c1ccc(Cl)cc1)=N[C@@H](CC(=O)OC(C)(C)C)c1nnc(C)n1-2
Procedure, shortened: as §1

[3] = compound: c1ccc([C@@H]2C[C@H]2NC2CCNCC2)cc1
Procedure, shortened: as §1

[4] = compound: C1=CC=C(C=C1)[C@H](COC2=CC3=C(C=C2)NC(=O)N3)NC(=O)C4=CC=CN(C4=O)CC5=CC(=C(C=C5)F)F
Procedure, shortened: as §1

[5] = compound: CC1=C(SC2=C1C(=N[C@H](C3=NN=C(N32)C)CC(=O)N)C4=CC=C(C=C4)Cl)C
Procedure, shortened: as §1

Chain of UniProt Q13948 (Q13948 whole entry, looked up): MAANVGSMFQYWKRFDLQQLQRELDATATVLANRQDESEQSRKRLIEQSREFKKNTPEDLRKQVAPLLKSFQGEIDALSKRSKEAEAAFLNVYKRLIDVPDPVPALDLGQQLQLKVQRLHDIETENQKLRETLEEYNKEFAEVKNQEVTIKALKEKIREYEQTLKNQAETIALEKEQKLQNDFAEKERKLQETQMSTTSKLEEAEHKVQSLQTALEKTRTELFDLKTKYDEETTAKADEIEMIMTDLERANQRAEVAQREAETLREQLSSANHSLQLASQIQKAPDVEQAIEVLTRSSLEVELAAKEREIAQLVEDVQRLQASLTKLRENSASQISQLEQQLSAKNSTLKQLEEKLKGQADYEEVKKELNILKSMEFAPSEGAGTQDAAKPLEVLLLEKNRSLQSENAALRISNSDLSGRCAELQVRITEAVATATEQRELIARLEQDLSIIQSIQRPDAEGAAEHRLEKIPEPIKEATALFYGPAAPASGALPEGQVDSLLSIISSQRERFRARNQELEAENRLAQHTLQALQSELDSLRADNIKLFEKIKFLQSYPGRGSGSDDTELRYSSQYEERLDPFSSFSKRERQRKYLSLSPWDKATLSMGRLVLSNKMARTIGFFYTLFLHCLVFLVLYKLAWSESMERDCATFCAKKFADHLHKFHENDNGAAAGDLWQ
Chain of UniProt Q08345 (Q08345 whole entry, looked up): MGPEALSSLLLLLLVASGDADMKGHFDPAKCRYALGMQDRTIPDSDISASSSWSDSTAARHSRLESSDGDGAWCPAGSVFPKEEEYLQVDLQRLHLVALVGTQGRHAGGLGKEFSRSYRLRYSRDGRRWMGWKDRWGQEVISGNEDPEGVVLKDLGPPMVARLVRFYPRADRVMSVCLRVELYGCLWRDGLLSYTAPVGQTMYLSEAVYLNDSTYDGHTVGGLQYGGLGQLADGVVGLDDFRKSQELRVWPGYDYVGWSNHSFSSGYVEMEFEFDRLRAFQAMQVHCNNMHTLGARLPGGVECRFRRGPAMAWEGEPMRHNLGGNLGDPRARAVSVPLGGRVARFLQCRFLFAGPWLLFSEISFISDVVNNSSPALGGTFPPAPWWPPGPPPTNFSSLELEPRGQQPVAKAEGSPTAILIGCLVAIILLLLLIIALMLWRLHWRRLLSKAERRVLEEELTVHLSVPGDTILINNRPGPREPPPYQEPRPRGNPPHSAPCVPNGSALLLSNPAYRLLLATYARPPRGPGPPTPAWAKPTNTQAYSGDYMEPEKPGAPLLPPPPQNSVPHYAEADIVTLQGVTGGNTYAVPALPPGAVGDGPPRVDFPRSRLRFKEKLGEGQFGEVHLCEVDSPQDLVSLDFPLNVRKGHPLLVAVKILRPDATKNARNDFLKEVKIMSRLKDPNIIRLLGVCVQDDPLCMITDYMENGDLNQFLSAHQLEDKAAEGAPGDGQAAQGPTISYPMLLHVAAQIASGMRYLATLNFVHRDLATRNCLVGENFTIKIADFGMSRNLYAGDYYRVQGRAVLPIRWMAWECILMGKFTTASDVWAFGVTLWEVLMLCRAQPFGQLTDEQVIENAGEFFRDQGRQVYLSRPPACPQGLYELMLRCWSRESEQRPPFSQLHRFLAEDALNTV
Chain of UniProt P24311 (P24311 whole entry, looked up): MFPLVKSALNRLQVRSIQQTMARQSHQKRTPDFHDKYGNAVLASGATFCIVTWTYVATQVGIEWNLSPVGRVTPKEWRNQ
Chain of UniProt G9CGD6 (G9CGD6 whole entry, looked up): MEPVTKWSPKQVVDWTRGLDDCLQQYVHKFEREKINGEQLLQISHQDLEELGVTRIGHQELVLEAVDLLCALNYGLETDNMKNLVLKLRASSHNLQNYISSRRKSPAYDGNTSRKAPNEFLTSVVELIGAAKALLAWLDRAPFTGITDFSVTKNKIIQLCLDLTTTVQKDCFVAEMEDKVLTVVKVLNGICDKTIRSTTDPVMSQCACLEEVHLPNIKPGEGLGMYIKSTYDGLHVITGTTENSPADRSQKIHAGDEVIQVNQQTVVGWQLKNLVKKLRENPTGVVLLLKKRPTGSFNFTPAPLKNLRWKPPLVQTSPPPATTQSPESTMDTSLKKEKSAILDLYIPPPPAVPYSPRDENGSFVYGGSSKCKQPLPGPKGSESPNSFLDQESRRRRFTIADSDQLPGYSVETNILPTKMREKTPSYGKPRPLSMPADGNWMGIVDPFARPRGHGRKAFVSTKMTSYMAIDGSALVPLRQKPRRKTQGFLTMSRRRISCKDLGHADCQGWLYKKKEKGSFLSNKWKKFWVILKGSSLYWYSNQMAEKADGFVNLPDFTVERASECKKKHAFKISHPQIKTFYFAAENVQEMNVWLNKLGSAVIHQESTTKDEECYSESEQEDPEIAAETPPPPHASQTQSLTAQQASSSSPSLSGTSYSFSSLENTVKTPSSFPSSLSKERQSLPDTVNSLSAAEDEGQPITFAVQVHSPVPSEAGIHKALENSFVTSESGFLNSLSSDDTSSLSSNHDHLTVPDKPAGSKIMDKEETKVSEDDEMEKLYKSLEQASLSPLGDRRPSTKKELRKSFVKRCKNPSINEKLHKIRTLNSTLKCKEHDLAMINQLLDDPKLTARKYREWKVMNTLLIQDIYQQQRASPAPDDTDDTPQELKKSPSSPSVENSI
Chain of UniProt P53355 (P53355 whole entry, looked up): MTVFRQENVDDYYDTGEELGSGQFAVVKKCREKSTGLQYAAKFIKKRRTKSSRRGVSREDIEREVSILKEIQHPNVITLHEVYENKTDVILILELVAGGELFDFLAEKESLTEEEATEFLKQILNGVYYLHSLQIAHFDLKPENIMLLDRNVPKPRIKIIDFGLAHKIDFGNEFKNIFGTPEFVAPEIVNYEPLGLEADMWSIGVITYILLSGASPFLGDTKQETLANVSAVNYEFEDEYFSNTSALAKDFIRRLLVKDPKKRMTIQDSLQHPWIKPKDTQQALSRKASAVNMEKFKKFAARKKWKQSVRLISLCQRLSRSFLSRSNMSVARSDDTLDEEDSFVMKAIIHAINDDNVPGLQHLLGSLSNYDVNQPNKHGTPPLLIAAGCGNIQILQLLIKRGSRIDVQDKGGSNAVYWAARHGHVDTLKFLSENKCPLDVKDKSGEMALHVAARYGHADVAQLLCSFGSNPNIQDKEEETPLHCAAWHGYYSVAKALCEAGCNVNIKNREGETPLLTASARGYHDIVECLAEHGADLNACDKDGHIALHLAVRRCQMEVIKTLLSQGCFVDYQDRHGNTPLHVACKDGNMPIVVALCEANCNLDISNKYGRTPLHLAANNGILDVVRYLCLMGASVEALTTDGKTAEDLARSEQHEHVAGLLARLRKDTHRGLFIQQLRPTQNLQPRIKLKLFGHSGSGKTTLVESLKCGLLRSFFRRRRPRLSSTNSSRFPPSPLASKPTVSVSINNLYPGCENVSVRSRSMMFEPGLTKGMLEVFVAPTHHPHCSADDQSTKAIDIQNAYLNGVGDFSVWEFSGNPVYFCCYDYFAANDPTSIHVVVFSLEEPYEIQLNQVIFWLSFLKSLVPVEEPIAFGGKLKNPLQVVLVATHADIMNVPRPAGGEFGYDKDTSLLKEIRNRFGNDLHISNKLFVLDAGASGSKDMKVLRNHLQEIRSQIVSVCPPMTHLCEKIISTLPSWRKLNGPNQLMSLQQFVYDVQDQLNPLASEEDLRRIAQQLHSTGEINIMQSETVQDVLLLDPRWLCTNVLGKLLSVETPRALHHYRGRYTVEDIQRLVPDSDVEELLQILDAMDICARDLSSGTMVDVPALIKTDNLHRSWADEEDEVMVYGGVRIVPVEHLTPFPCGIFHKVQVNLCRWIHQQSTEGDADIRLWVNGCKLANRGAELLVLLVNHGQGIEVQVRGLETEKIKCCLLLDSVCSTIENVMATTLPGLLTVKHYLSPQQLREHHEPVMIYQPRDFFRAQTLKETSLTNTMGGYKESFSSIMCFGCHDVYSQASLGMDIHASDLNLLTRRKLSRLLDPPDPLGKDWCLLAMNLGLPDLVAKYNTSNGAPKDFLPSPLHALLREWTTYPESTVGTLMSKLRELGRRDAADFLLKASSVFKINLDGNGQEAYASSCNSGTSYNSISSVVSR
Chain of UniProt Q9H8M5 (Q9H8M5 whole entry, looked up): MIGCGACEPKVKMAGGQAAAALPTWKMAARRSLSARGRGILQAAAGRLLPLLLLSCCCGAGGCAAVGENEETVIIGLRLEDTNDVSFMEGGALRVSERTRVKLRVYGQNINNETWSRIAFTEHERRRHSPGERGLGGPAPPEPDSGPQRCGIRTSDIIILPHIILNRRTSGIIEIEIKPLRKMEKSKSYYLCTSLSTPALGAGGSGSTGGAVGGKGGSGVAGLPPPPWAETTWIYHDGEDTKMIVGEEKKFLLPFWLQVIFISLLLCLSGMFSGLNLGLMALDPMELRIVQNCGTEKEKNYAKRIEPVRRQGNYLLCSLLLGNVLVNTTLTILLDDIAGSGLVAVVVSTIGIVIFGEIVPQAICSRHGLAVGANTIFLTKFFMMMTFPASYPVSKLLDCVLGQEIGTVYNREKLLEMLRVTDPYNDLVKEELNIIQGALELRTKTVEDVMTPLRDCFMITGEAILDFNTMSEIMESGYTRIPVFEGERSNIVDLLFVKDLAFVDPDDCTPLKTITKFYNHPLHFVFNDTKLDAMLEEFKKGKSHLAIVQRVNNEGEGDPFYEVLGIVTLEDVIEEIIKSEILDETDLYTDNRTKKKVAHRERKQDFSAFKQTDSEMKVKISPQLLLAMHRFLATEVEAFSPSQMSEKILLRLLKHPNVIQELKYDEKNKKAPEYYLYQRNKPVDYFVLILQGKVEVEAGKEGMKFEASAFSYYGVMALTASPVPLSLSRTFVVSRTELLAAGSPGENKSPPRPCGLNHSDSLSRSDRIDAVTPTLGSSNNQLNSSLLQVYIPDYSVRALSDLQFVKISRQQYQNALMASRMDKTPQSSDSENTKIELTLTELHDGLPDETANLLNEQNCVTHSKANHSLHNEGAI
Chain of UniProt O14810 (O14810 whole entry, looked up): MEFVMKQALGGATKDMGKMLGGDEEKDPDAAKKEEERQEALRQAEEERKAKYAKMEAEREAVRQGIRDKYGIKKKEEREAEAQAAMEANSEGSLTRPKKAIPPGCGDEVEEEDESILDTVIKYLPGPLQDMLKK

Row | Target | log2 fold change [1] | log2 fold change [2] | log2 fold change [3] | log2 fold change [4] | log2 fold change [5]
1 | CPLX1 (UniProt O14810) | -0.08 | -0.239 |  |  | 
2 | DALRD3 (UniProt Q5D0E6) | 0.193 |  | 0.137 |  | 
3 | CLIP1, A0A3B3ITA2 | 0.035 |  | -0.123 |  | 
4 | CNNM2 (UniProt Q9H8M5) | 0.041 | 0.034 | 0.014 |  | 
5 | CUX1 isoform 2 (UniProt Q13948) | 0.03 | 0.075 | 0.193 |  | 
6 | CNK3/IPCEF1 isoform 2 (UniProt G9CGD6) | -0.032 | 0 | -0.817 |  | 
7 | CLIP1 isoform 2 (UniProt P30622) |  | 0.009 | -0.002 | 0.11 | -0.03
8 | CNTN4 (UniProt Q8IWV2) | 0.105 |  | -0.319 | 0.046 | 0.073
9 | COL12A1 (UniProt Q99715) | 0.08 | -0.078 |  |  | 
10 | DAPK1 isoform 3 (UniProt P53355) | 0.035 | 0.013 | 0.039 |  | 
11 | COX7B (UniProt P24311) | -0.031 | -0.027 | -0.075 |  | 
12 | CHFR (UniProt Q96EP1) | 0.027 | -0.056 |  |  | 
13 | DNA2 (UniProt P51530) | 0.047 | 0.072 | 0.026 |  | 
14 | DHRS13 (UniProt Q6UX07) |  | -0.099 |  | -0.13 | 0.059
15 | DIAPH1 (UniProt H9KV28) | 0.007 |  | -0.117 | 0.009 | 0.023
16 | DDR1 isoform 5 (UniProt Q08345) |  | -0.09 | 0.135 | -0.1 | 0.057
17 | CSDE1 isoform 3 (UniProt O75534) |  |  | 0.043 | -0.18 | -0.098
18 | CHMP4A (UniProt H0YIN6) |  | -0.222 | -0.12 | 0.032 | 0.166
19 | CYP4V2 (UniProt Q6ZWL3) |  | 0.035 |  | -0.119 | 0.188
20 | DESI2 (UniProt Q9BSY9) | -0.142 |  | -0.038 |  | 
